Records with an inconclusive call do not appear. A call without a number means that no potency is given here. The source made the active and inactive calls. Calls come from the whole dose curve; as a rule, active = well fitted activation curve with a large enough effect in the repeat runs; inconclusive = weak or mixed curves; inactive = flat fitted curve, though single readings scatter.

Among the data in PubChem BioAssay (NCATS) are Potency values, retold here.
Potency is the fitted concentration of half-maximal effect.

A short description of the assay: qHTS assay for small molecule agonists of the antioxidant response element (ARE) signaling pathway measured by Nrf2-dependant transcriptional activity (AID 720636). As to conditions: ARE-luc HepG2, Nrf2 luciferase reporter, 16 h; series mostly up to 92.4 µM. The text has this:
National Center for Advancing Translational Sciences [NCATS] NIH Chemical Genomics Center [NCGC] U.S. Environmental Protection Agency [EPA] National Institutes of Environmental Health Sciences [NIEHS] National Toxicology Program [NTP] Assay Overview: The antioxidant response element (ARE) signaling pathway plays an important role in the cellular anti-oxidant defense. Exposure to stressors which are exogenous like ionizing radiations, chemicals, U-V light, and endogenous like cell signaling, metabolic processes or inflammation, reactive oxygen species (ROS), can induce oxidative stress in the cells. Oxidative stress has been implicated in the pathogenesis of a variety of diseases ranging from cancer to neurodegeneration. ARE-luc HepG2 cell line (Simmons et al., Current Chemical Genomics, 5:1-12, 2011) has been used for identifying the chemicals that induce oxidative stress. The cell line has an Nrf2-responsive luciferase reporter gene that has been engineered to measure Nrf2-dependant transcriptional activity.
Assay Protocol Summary: For measuring ARE induction; 2,000 ARE-luc HepG2 cells in 5 uL of assay medium containing 1% dialyzed FBS per well were dispensed into white wall/solid bottom 1536-well plates using a Flying Reagent Dispenser (FRD) (Aurora Discovery). The assay plates were incubated for 6 hr at 37 C to allow cell attachment to the well bottom, followed by the transfer of 23 nL compound or DMSO vehicle by a pin tool (Kalypsys). The plates were incubated for 16 hr at 37 C and 5% CO2, followed by the addition of 5 uL of ONE-GloTM luciferase reagent (Promega) into each well using FRD. After 30 min room temperature incubation, plates were read on a ViewLux plate reader (PerkinElmer).
Take `O=C(O)c1ccc2c(c1)C(=O)OC2=O`: the Potency result was “inactive”.

As for `C=C(C)C(=O)OCCC[Si](OC)(OC)OC`, the Potency result was “inactive”.

As to `C/C=C/C=C/CCCCCCCO`, the Potency entry was “inactive”.

For `C[Si]1(C)O[Si](C)(C)O[Si](C)(C)O[Si](C)(C)O[Si](C)(C)O1`, the Potency result was “inactive”.

Take `CC/C=C/CCCCCCCCCCOC(C)=O`: the Potency entry is “inactive”.

With `O=C(c1ccccc1)c1ccc(O)c(O)c1O`, the Potency entry is “inactive”.

As to `CCCCCc1ccc(N)cc1`, the Potency result is “inactive”.

For `CCC(=O)OCCc1ccccc1`, the Potency entry was “inactive”.

On to `CCOC(=O)c1ccccc1C`, for which the Potency entry was “inactive”.

Regarding `CN=C(N)NCC1CCOC1` (stereo not given), the Potency result was “inactive”.

Take `CCCCOCCOCCO`: the Potency entry is “inactive”.

For the molecule `C=CC(=O)OCC[N+](C)(C)C`, the Potency entry was “inactive”.

Turning to `CCCCCCC(C)OC(=O)COc1nc(F)c(Cl)c(N)c1Cl` (stereo not given), the Potency result was “inactive”.

In the case of `O=C(O)CCCCCCCCCCC(=O)O`, the Potency entry was “inactive”.

In the case of `CCCCCCCCCCCO`, the Potency result is “inactive”.

Regarding `c1cc2ccc3ccc4ccc5cccc6c(c1)c2c3c4c56`, the Potency entry was “inactive”.

On to `C=Cc1ccccc1Br`, for which the Potency entry was “inactive”.

`CS(=O)(=O)c1ccc(Cl)cc1`: the Potency entry was “inactive”.

As for `O=C(O)CN(CCO)CCN(CC(=O)O)CC(=O)O`, the Potency entry was “inactive”.

Regarding `Cc1cc(Cc2cc(C)cc(C(C)(C)C)c2O)c(O)c(C(C)(C)C)c1`, the Potency entry is “inactive”.

With `CC(C)OC(=O)c1ccccc1C(=O)OC(C)C`, the Potency result is “inactive”.

For `CNc1nc(=O)n(C2CCC(O)CC2)c(=O)n1C` (stereo not given), the Potency result is “inactive”.

With `Nc1cc(Cl)c(O)c(Cl)c1`, the Potency is 68.6 µM (active).

Take `CCOC(=O)COc1cc(-n2ncc(C(F)(F)F)c(C)c2=O)c(F)cc1Cl`: the Potency result is “inactive”.

Consider `CO/N=C1\C[C@]2(C[C@@H]3C[C@@H](C/C=C(\C)C[C@@H](C)/C=C/C=C4\CO[C@@H]5[C@H](O)C(C)=C[C@@H](C(=O)O3)[C@]45O)O2)O[C@H](/C(C)=C/C(C)C)[C@H]1C`, for which the Potency entry is “inactive”.

Consider `Cc1ccc2c(c1)C(=O)OC2=O`, for which the Potency entry was “inactive”.

As to `CC1(C)CC(OC(=O)CCCCCCCCC(=O)OC2CC(C)(C)NC(C)(C)C2)CC(C)(C)N1`, the Potency entry is “inactive”.

As for `CN(C)c1ccc(C(c2ccccc2)c2ccc(N(C)C)cc2)cc1`, the Potency result is “inactive”.

Take `O=[N+]([O-])C(CO)(CO)CO`: the Potency result was “inactive”.

`CCc1c(C(=O)O)c(=O)cnn1-c1ccc(Cl)cc1`: the Potency result was “inactive”.

`CC(C)(C)c1ccc(C(=O)O)cc1`: the Potency result is “inactive”.

Regarding `OCCOCCOCCOCCOCCO`, the Potency result is “inactive”.

Consider `CC(C)(C)c1cccc(C(C)(C)C)c1O`, for which the Potency entry is “inactive”.

On to `BrC1CCC(Br)C(Br)CCC(Br)C(Br)CCC1Br` (stereo not given), for which the Potency result was “inactive”.

For `CCOCCOCCOC(C)=O`, the Potency result is “inactive”.

Regarding `CCOC(=O)CCCCCCCCC(=O)OCC`, the Potency entry is “inactive”.

Regarding `O=C(c1ccc(Cl)cc1)c1ccc(Cl)cc1`, the Potency entry was “inactive”.

As to `Brc1ccc(Br)c(Br)c1`, the Potency entry is “inactive”.

As to `CCCCOC(=O)c1ccccc1`, the Potency result was “inactive”.

For the molecule `CCCCCCCCCCCCCCCCCCN`, the Potency result is “inactive”.
